Test [1] can be described thus: resazurin metabolic signal in HepG2 cells – cell-based, resazurin fluorescence, 24 h, PK04 Diversity Set, profiling panel (AID 1172). Note: test concentration not given here. As to conditions: HepG2 viability, higher = more signal.
The nature of test [2]: budding yeast growth changes without added modifier – OD600, strain BY4716, 24 h, basal condition, primary screen (AID 1173). As to conditions: S. cerevisiae BY4716 growth, OD600, 24 h; higher = more signal, called active from +8 up or from −8 down.
Test [3] in a line: viability profiling in MM1S myeloma cells – cell-based, resazurin fluorescence, basal, 24 h, PK04 Diversity Set, profiling panel (AID 1174). Note: test concentration not given here. As to conditions: higher = more signal, called active from +8 up or from −8 down.
Test [4] concerns the target Dihydroorotate dehydrogenase (quinone), mitochondrial (Plasmodium falciparum (isolate 3D7)) (UniProt Q08210). Briefly: inhibition of P. falciparum DHODH – biochemical, C-terminal His tag, absorbance 600 nm, primary screen (AID 1175).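 Note: recombinant parasite enzyme with a five histidine tag at its C terminus; test concentration not given here.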 As to conditions: PfDHODH enzyme, DCIP absorbance 600 nm; higher = more signal, called active from +8 up or from −8 down.
Test [5] can be described thus: inhibition of PAO1 biofilm formation – strain PAO1, LB-PBS medium, absorbance 600 nm, primary screen (AID 1176). Note: test concentration not given here. As to conditions: P. aeruginosa PAO1 growth/biofilm, A600, 12 h; higher = more signal.
Test [6] is described as follows: growth modulation of vineyard yeast isolate – strain RM11-1a, OD600, basal, 24 h, primary screen (AID 1177).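 Note: cultures grown under basal conditions with no added stressor; test concentration not given here.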 The following applies: S. cerevisiae RM11-1a growth, OD600, 24 h; higher = more signal, called active from +8 up or from −8 down.
The nature of test [7]: growth of efflux-deficient E. coli DRC39 – strain DRC39, OD650, 24 h, E. coli filamentation inducers, primary screen (AID 1178).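 Note: growth measured as culture turbidity by optical density at 650 nm; test concentration not given here.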 The following applies: E. coli DRC39 acrAB, higher = more signal, called active from +8 up or from −8 down.
Test [8] can be described thus: growth of efflux-deficient E. coli DRC39 – strain DRC39, OD650, 48 h, E. coli filamentation inducers, primary screen (AID 1179).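 Note: screen aims at cell division blockers that make cells filament.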 As to conditions: E. coli DRC39 delta-acrAB growth, higher = more signal, called active from +8 up or from −8 down.
A short description of test [9]: viability profiling in RPMI8226 myeloma cells – cell-based, resazurin fluorescence, basal, 24 h, PK04 Diversity Set, profiling panel (AID 1180).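 Note: RPMI8826 multiple myeloma cell line at 5000 cells per well; test concentration not given here.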 As to conditions: higher = more signal. For orientation: Alamar Blue is a resazurin reagent that responds to reducing activity.
Test [10] deals with E3 ubiquitin-protein ligase XIAP (Homo sapiens) (UniProt P98170). Nature of the test: small molecules binding XIAP protein – biophysical, small-molecule microarray, fluorescence 635 nm, primary screen (AID 1181).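 Note: score merges 667 nm emission and signal to noise over triplicate slides.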 The following applies: higher = more signal.

Active and inactive are the calls of the source. Unless noted, the rule behind the calls is not given here.

E3 ubiquitin-protein ligase XIAP (Homo sapiens), sequence (P98170 whole entry, looked up): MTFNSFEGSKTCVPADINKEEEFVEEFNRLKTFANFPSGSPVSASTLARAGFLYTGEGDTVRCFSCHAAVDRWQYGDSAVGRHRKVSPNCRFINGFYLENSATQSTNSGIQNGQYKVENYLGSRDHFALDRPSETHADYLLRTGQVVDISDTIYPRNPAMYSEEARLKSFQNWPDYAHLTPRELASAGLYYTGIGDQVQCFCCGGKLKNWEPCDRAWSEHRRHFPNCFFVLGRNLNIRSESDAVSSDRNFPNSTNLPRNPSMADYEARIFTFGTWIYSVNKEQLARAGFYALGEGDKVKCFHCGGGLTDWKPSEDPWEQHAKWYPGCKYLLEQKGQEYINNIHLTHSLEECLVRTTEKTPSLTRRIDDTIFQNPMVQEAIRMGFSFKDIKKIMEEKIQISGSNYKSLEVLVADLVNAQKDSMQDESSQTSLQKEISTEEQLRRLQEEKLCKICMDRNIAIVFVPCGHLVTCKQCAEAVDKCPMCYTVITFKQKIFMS
Dihydroorotate dehydrogenase (quinone), mitochondrial (Plasmodium falciparum (isolate 3D7)), sequence (Q08210 whole entry, looked up): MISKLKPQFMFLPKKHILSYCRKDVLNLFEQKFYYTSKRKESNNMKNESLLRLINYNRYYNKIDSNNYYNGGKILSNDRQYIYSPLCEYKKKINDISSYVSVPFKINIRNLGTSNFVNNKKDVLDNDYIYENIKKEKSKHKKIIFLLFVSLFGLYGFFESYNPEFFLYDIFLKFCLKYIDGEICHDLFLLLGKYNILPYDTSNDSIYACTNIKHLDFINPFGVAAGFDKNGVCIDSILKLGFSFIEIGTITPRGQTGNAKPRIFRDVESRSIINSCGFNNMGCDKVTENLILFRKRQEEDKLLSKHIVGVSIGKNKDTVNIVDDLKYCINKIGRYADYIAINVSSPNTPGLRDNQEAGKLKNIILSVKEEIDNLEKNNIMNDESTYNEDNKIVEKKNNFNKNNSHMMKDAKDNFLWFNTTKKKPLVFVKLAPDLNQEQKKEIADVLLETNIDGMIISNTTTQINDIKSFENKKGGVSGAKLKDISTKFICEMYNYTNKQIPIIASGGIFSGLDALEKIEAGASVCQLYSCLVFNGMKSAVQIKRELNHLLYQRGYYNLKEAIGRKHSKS

`CC(=O)OC[C@H]1O[C@H](CC=NOC[C@@H](C)[C@H](OCc2ccccc2)C(C)C)C=C[C@@H]1OC(C)=O`: the z-score in test [1] is 0.643; in test [2], 0.904 (inactive); in test [3], -0.473 (inactive); in test [5], 0.0738 (inactive); in test [6], -0.0321 (inactive); in [7] it was 0.204 (inactive). For the same compound, the z-score in test [8] was 0.193 (inactive); in test [9], 0.692. Further, the composite z-score is -0.298 (inactive) in test [4] and -0.0571 in test [10].

Turning to `CCOC(=O)NN=C1C[C@@H](O)[C@@H](O)[C@@H]2[C@@H]3C(=O)N(CC)C(=O)[C@@H]3CC[C@@H]12`, the z-score was -0.0886 in test [1]; 0.398 (inactive) in test [2]; -0.621 (inactive) in test [3]; -0.331 (inactive) in [5]; -0.823 (inactive) in test [6]; -0.145 (inactive) in test [7]. The z-score in test [8] was -0.325 (inactive); in test [9], -0.423. The results for the composite z-score in test [4] and in test [10] were -0.538 (inactive) and -0.105, respectively.

For `CC1CC/C=C\[C@H]2OC34C=CCN(Cn5nnc6ccccc65)C(=O)[C@H]3N(CCO)C(=O)[C@@H]4C2C(=O)O1` (stereo not given in full), the z-score was 0.831 in test [1]; -0.895 (inactive) in [2]; 0.869 (inactive) in test [3]; 0.773 (inactive) in [5]; -0.943 (inactive) in [6]; 0.673 (inactive) in [7]. Moreover, the z-score in test [8] was -0.108 (inactive); in [9], 1.04. Further, the figures for the composite z-score in test [4] and in test [10] were -0.895 (inactive) and 0.235, respectively.

For the compound `C#CCCCON=C1C[C@@H](O)[C@@H](O)[C@@H]2[C@@H]3C(=O)N(c4cccc(Oc5ccccc5)c4)C(=O)[C@@H]3CC[C@@H]12`, the z-score in test [1] was 0.32; in [2], -1.13 (inactive); in test [3], 0.47 (inactive); in [5], -0.601 (inactive); in test [6], -0.293 (inactive); in [7], -0.146 (inactive). Moreover, the z-score in test [8] was -0.0303 (inactive); in test [9], 0.868. Moreover, the composite z-score in test [4] is 1 (inactive); in [10], 0.0153.

Turning to `CN(C)c1ccc(C(O)C2C=CC3C(=O)N(c4ccccc4)C(=O)C3N2Nc2ccccc2F)cc1` (stereo not given), the z-score in test [1] was -0.268; in test [2], -1.77 (inactive); in test [3], -0.234 (inactive); in test [5], 0.657 (inactive); in test [6], 0.545 (inactive); in test [7] it was -0.853 (inactive). The z-score was -1.08 (inactive) in test [8] and -1.02 in test [9]. In addition, the composite z-score in [4] was 1.03 (inactive); in test [10], 0.24.

Regarding `COC(=O)CC1OC1[C@H](C)[C@@H](OC)C(C)C` (stereo not given in full), the z-score in [1] is -0.863; in test [2], -4.59 (inactive); in test [3], -1.91 (inactive); in test [5] it was 0.699 (inactive); in test [6] it was 0.748 (inactive); in test [7], 0.487 (inactive). Further, the z-score in test [8] was 0.293 (inactive); in test [9] it was -1.43. Also, the composite z-score in test [4] was -3.39 (inactive); in test [10], -0.313.

`CO[C@H]1COC(=O)[C@H](C)COC(=O)CC=C[C@@H](C)[C@H](OC)COC(=O)CC=C[C@@H]1C`: the z-score in [1] was -0.194; in test [2], -0.754 (inactive); in [3] it was -0.152 (inactive); in test [5] it was -0.167 (inactive); in [6], -0.192 (inactive); in test [7] it was 0.778 (inactive). In addition, the z-score in [8] is 0.804 (inactive); in test [9], 0.129. Also, the results for the composite z-score in test [4] and in test [10] were -0.365 (inactive) and -0.0117, respectively.

As to `C[N+](C)(C)CCCCCCNC(=O)[C@@H]1C[C@@H]2C(=O)N3CCC[C@H]3C(=O)N2[C@@H]1c1cccc(OCCO)c1`, the z-score in test [1] was 2.14; in [2], -0.887 (inactive); in [3] it was 0.984 (inactive); in test [5], 0.808 (inactive); in test [6], -0.183 (inactive); in test [7] it was 0.0995 (inactive). Besides, the z-score in [8] is -0.514 (inactive); in [9], -0.245. Moreover, the composite z-score is -1.83 (inactive) in test [4] and -0.0655 in [10].

Take `Cc1cc2c(c(=O)o1)[C@H](O)[C@H]1O[C@H]1C2=O`: the z-score in [1] is 0.145; in test [2], -2 (inactive); in test [3], -1.19 (inactive); in test [5], -0.282 (inactive); in test [6], -0.627 (inactive); in [7], -0.973 (inactive). Also, the values for the z-score in test [8] and in test [9] were -0.662 (inactive) and -0.764, respectively. For the same compound, the composite z-score in test [4] is 0.44 (inactive); in test [10] it was -0.176.

Consider `[N-]=[N+]=NCc1ccccc1[C@@H]1OC(c2ccc(OCCCO)cc2)=N[C@]1(Cc1ccccc1)C(=O)N1CCOCC1`, for which the z-score in [1] was -0.85; in test [2] it was -0.833 (inactive); in test [3], -1.15 (inactive); in test [5] it was -0.208 (inactive); in test [6] it was 0.165 (inactive); in test [7] it was 0.559 (inactive). Also, the results for the z-score in test [8] and in [9] were 0.917 (inactive) and -0.425, respectively. The composite z-score in test [4] is -0.0859 (inactive); in test [10] it was 0.113.

Regarding `CO[C@@H]1COC(=O)CC=C[C@@H](C)[C@H](OC)COC(=O)[C@H](COCc2ccccc2)NC(=O)CC=C[C@H]1C`, the z-score was 0.628 in test [1]; -1.13 (inactive) in test [2]; -0.0928 (inactive) in test [3]; -0.225 (inactive) in [5]; -0.47 (inactive) in [6]; 0.406 (inactive) in [7]. Moreover, the z-score was -0.723 (inactive) in [8] and 1.35 in test [9]. For the same compound, the composite z-score in test [4] is -0.0234 (inactive); in test [10], 0.17.

With `CC(=O)OC[C@H]1O[C@H](CCON=C(C)CCN2CCc3nc(-c4ccccc4)c(-c4ccccc4)cc3C2)C=C[C@@H]1OC(C)=O`, the z-score in test [1] is 0.0962; in test [2], -0.0567 (inactive); in test [3], -0.91 (inactive); in test [5] it was 0.441 (inactive); in [6], -0.64 (inactive); in test [7] it was 0.304 (inactive). For the same compound, the z-score in test [8] is -0.545 (inactive); in [9] it was 0.28. In addition, the figures for the composite z-score in [4] and in [10] were -0.439 (inactive) and 0.275, respectively.

Source of the values: PubChem BioAssay.
